We go through 28 compounds from PubChem BioAssay (NCATS).

Results filed as inconclusive are left out. Calls of active or inactive are those of the source. The call rests on the fitted dose curve; in most records, active means well fitted cell-killing curve with a large enough effect; inconclusive means small, poorly fitted or top-dose-only effect, or effect the other way; inactive means flat fitted curve, though single readings scatter.
On the % scale 0 is the no-effect control and ±100 the full control effect; potency means the concentration at half of the fitted maximal effect.

One assay concerns PA-1. In words: Primary qHTS to identify gynecologic anti-cancer compounds using libraries of approved drugs and bioactive compounds (AID 1345084). Further: nearly all actives have a fitted effect of over 55% in size. The conditions noted are these: Gynecologic cancer cell panel viability, ATPlite luminescence, 48 h; series mostly up to 57.5 µM; activity change, negative = cytotoxicity: at the top concentration. An outline of the steps: (§1)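 Luminescence from the ATPlite ATP-monitoring reagent indicates viable cell number; lower signal means cytotoxicity. Cells received compound 16 h after seeding and were exposed for 48 h across five concentrations.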
For orientation: In qHTS, concentration-response curves come from the screen itself.
Regarding `CN=C(NC#N)NCCSCc1csc(N=C(N)N)n1`, the “activity change, negative = cytotoxicity” value was 3.58% (inactive).

On to `CCCCOc1ccc(C(=O)CCN2CCCCC2)cc1`, for which the “activity change, negative = cytotoxicity” value was -16.2% (inactive). For the compound `COc1c2occc2c(OC)c2c(=O)cc(C)oc12`, the “activity change, negative = cytotoxicity” value is 0.561% (inactive). In the case of `C#C[C@]1(OC(C)=O)CC[C@H]2[C@@H]3CCC4=C[C@@H](OC(C)=O)CC[C@@H]4[C@H]3CC[C@@]21C`, the Potency entry is “inactive”. In the case of `COCc1c(C(C)C)nc(C(C)C)c(/C=C/[C@@H](O)C[C@@H](O)CC(=O)O)c1-c1ccc(F)cc1`, the Potency is 2.82 µM (active). For `COc1ccc(OC)c(C(O)CNC(=O)CN)c1` (configuration not stated), the “activity change, negative = cytotoxicity” value is -0.231% (inactive). Regarding `CCCCC(CC)CN=C(N)NC(N)=NCCCCCCN=C(N)NC(N)=NCC(CC)CCCC` (configuration not stated), the Potency was 10 µM (active).

In the case of `CC(C)(C(=O)c1cccnc1)c1cccnc1`, the “activity change, negative = cytotoxicity” value was -1.72% (inactive).

With `c1ccc(-c2ccc(C(c3ccccc3)n3ccnc3)cc2)cc1` (configuration not stated), the “activity change, negative = cytotoxicity” value was -19.3% (inactive). On the same count and under the same terms, in the case of `CCCCCCCCCCCCCCCCOP(=O)([O-])OCC[N+](C)(C)C` it was 5.03% (inactive). Take `C[n+]1c2cc(N)ccc2cc2ccc(N)cc21` (tested in a mixture with another compound): the Potency was 5.01 µM (active). As to `C=C(CC)C(=O)c1ccc(OCC(=O)O)c(Cl)c1Cl`, the “activity change, negative = cytotoxicity” value was -11.4% (inactive). Turning to `O=C1[C@H]2CCCC[C@H]2C(=O)N1CCCCN1CCN(c2nsc3ccccc23)CC1`, the “activity change, negative = cytotoxicity” value is 10.1% (inactive). For the compound `C[C@H](O)C(=O)Nc1c(I)c(C(=O)NC(CO)CO)c(I)c(C(=O)NC(CO)CO)c1I`, the “activity change, negative = cytotoxicity” value was 0.452% (inactive). With `CN(C/C=C/c1ccccc1)Cc1cccc2ccccc12`, the “activity change, negative = cytotoxicity” value was -6.11% (inactive).

Consider `c1ccc(OCc2ccc(CCCN3CCOCC3)cc2)cc1`, for which the “activity change, negative = cytotoxicity” value was 3.27% (inactive). Take `Cc1cccn2c(=O)c(-c3nnn[nH]3)cnc12`: the “activity change, negative = cytotoxicity” value is -3.59% [at 25.3 µM] (inactive). Regarding `CCCCCCCCCCCCCCCC[N+](C)(C)CC`, the Potency was 10 µM (active). `CCC(C(=O)OCCN(CC)CC)c1ccccc1` (configuration not stated): the “activity change, negative = cytotoxicity” value was 2.73% (inactive).

A further assay has as its system SKOV3. The description is as above. The settings on record: Gynecologic cancer cell panel viability, ATPlite luminescence, 48 h; series mostly up to 57.5 µM; activity change, negative = cytotoxicity: at the top concentration. In outline:
as §1
(Cellular ATP, detected with luciferase, serves as a proxy for viable cell number.)
Turning to `CN=C(NC#N)NCCSCc1csc(N=C(N)N)n1`, the “activity change, negative = cytotoxicity” value is 0% (inactive). Take `CC(=O)c1ccc2c(c1)N(CCCN1CCC(CCO)CC1)c1ccccc1S2`: the “activity change, negative = cytotoxicity” value was -9.01% (inactive). `COc1c2occc2c(OC)c2c(=O)cc(C)oc12`: the “activity change, negative = cytotoxicity” value is 4.54% (inactive). For `C#C[C@]1(OC(C)=O)CC[C@H]2[C@@H]3CCC4=C[C@@H](OC(C)=O)CC[C@@H]4[C@H]3CC[C@@]21C`, the Potency entry was “inactive”. Take `COc1ccc(OC)c(C(O)CNC(=O)CN)c1` (configuration not stated): the “activity change, negative = cytotoxicity” value is -29.1% (inactive). For `CC(C)(C(=O)c1cccnc1)c1cccnc1`, the “activity change, negative = cytotoxicity” value was 11.3% (inactive).

`C[C@]12CCC(=O)C=C1[C@@H]1C[C@@H]1[C@H]1[C@@H]3[C@@H]4C[C@@H]4[C@@]4(CCC(=O)O4)[C@@]3(C)CC[C@@H]12`: the “activity change, negative = cytotoxicity” value was -8.47% (inactive).

On to `CCCCCCCCCCCCCCCCOP(=O)([O-])OCC[N+](C)(C)C`, for which the “activity change, negative = cytotoxicity” value was 25.4% (inactive).

Regarding `C[n+]1c2cc(N)ccc2cc2ccc(N)cc21` (tested in a mixture with another compound), the Potency was 12.6 µM (active). Still for that read-out and setting: in the case of `CN(C)C(=S)SC(=S)N(C)C` it was 11.2 µM (active). In the case of `C=C(CC)C(=O)c1ccc(OCC(=O)O)c(Cl)c1Cl`, the “activity change, negative = cytotoxicity” value was 9.14% (inactive). As to `CN1CCN(CCCN2c3ccccc3Sc3ccc(S(=O)(=O)N(C)C)cc32)CC1`, the “activity change, negative = cytotoxicity” value is -28% (inactive). With `O=C1[C@H]2CCCC[C@H]2C(=O)N1CCCCN1CCN(c2nsc3ccccc23)CC1`, the “activity change, negative = cytotoxicity” value is 10.4% (inactive). As to `C[C@H](O)C(=O)Nc1c(I)c(C(=O)NC(CO)CO)c(I)c(C(=O)NC(CO)CO)c1I`, the “activity change, negative = cytotoxicity” value was -0.0576% (inactive). Take `O=C(N/N=C/c1ccccc1O)c1ccncc1`: the “activity change, negative = cytotoxicity” value was -1.14% (inactive). Still for that read-out and setting: in the case of `c1ccc(OCc2ccc(CCCN3CCOCC3)cc2)cc1` it was -16.6% (inactive); in that of `Cc1cccn2c(=O)c(-c3nnn[nH]3)cnc12`, 4.13% [at 25.3 µM] (inactive). As to `CCN(CC)C(=O)/C(C#N)=C/c1cc(O)c(O)c([N+](=O)[O-])c1`, the “activity change, negative = cytotoxicity” value is 4.74% (inactive). `CC(=O)N(O)CCCCCNC(=O)CCC(=O)N(O)CCCCCNC(=O)CCC(=O)N(O)CCCCCN`: the “activity change, negative = cytotoxicity” value was -41.3% (inactive). On to `CCCCCCCCCCCCCCCC[N+](C)(C)CC`, for which the Potency is 2.51 µM (active). With `O=C(CCCN1CCC(O)(c2ccc(Br)cc2)CC1)c1ccc(F)cc1`, the “activity change, negative = cytotoxicity” value is 11.8% (inactive). On to `CCOc1ccc(Cc2nccc3cc(OCC)c(OCC)cc23)cc1OCC`, for which the Potency was 2.24 µM (active). For `CCC(C(=O)OCCN(CC)CC)c1ccccc1` (configuration not stated), the “activity change, negative = cytotoxicity” value is 0% (inactive).
